Reference: PubChem BioAssay (EPA / NIEHS)
Inconclusive results are not listed. Active and inactive are the calls of the source. How the source made its calls: active means hit-call score of the fitted dose curve at least 0.9, where 1 is the maximum; inconclusive means response in the unintended direction; inactive means score below 0.9.

Test: CCTE_Harrill_HTTr_CellCount_MCF7: CCTE's Cell Proliferation Assessment for the High-Throughput Transcriptomics (HTTr) Platform, Harrill Lab (AID 2284012);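 further: intended direction is loss of nuclei count meaning fewer cells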
Description: This is a cell-based assay that evaluates cell viability and cell growth using high content imaging to count the number of Hoechst-labeled nuclei that are present in an assay well in 384-well format.This is a cell-based assay that evaluates cell viability and cell growth in MCF-7 cells. This was part of a full screening experiment. High content imaging is used to count the number of Hoechst-labeled nuclei that are present in an assay well in 384-well format.The assay component endpoint CCTE_Harrill_HTTr_CellCount_MCF7 was analyzed with bidirectional fitting relation to DMSO as the negative control and baseline of activity. Using a type of viability reporter, loss-of-signal activity can be used to understand changes in cell count. To generalize the intended target to other relatable targets, this assay endpoint is annotated to cell cycle, where the subfamily is cell count.
Chemicals were tested in MCF7 cells in an eight point dilution series with a six hour exposure duration.

| Compound | outcome | AC50 |
| --- | --- | --- |
| O=c1[nH]c(=O)[nH]c(=O)[nH]1 | inactive |  |
| C[C@H]1CCCC(=O)CCC/C=C/c2cc(O)cc(O)c2C(=O)O1 | inactive |  |
| O=CC=O | inactive |  |
| O=C(O)C(F)(F)C(F)(F)C(F)(F)C(F)(F)C(F)(F)C(F)(F)C(F)(F)C(F)(F)C(F)(F)C(F)(F)F | inactive |  |
| O=C(O)C(F)(F)C(F)(F)C(F)(F)C(F)(F)C(F)(F)C(F)(F)F | inactive |  |
| CCc1ccccc1C | inactive |  |
| CCC1(c2ccc(N)cc2)CCC(=O)NC1=O (stereo not given) | inactive |  |
| CCCCCCCCc1ccc(O)cc1 | inactive |  |
| CCCCCCCCC(=O)NCc1ccc(O)c(OC)c1 | inactive |  |
| C[C@H]1O[C@@H](O[C@H]2[C@@H](O)C[C@H](O[C@H]3[C@@H](O)C[C@H](O[C@H]4CC[C@@]5(C)[C@H](CC[C@@H]6[C@@H]5CC[C@]5(C)[C@@H](C7=CC(=O)OC7)CC[C@]65O)C4)O[C@@H]3C)O[C@@H]2C)C[C@H](O)[C@@H]1O | inactive |  |
| CC(C)C1CCC(Cc2ccc(Cl)cc2)C1(O)Cn1cncn1 (stereo not given) | inactive |  |
| CN(C)N=O | inactive |  |
| [O-][Cl+2]([O-])O | inactive |  |
| ClC(Cl)=C(Cl)C(Cl)=C(Cl)Cl | inactive |  |
| C[C@@H](Oc1ccc(Cl)cc1Cl)C(=O)O | inactive |  |
| CC(C)CCCCCCOC(=O)c1ccccc1C(=O)OCCCCCCC(C)C | inactive |  |
| CCC[CH2][Sn]([CH2]CCC)([CH2]CCC)[O]C(=O)c1ccccc1 |  | 17.9 µM (active) |
| COP(=O)(OC)OC | inactive |  |
| CCOP(=S)(OCC)Oc1ccc(S(C)=O)cc1 (stereo not given) | inactive |  |
| COc1ccc(C=O)cc1OC | inactive |  |

| Compound | outcome | AC50 |
| --- | --- | --- |
| CC1CCCCC1NC(=O)Nc1ccccc1 (stereo not given) | inactive |  |
| CCC(C)(C)c1ccc(O)c(C(C)(C)CC)c1 | inactive |  |
| Cc1ccccc1C(=O)Nc1cccc(OC(C)C)c1 | inactive |  |
| CC(C)OC(=O)Nc1ccccc1 | inactive |  |
| C[C@]12CC[C@H](O)CC1=CC[C@@H]1[C@@H]2CC[C@]2(C)C(=O)CC[C@@H]12 | inactive |  |
| Clc1ccc(COC(Cn2ccnc2)c2ccc(Cl)cc2Cl)cc1 (stereo not given) | inactive |  |
| Oc1c(I)cc(I)cc1I | inactive |  |
| COc1ccc(C(O)(c2cncnc2)C2CC2)cc1 (stereo not given) | inactive |  |
| O=S(=O)(c1ccc(Cl)cc1)c1ccc(Cl)cc1 | inactive |  |
| Oc1cccc2cccnc12 | inactive |  |
| Nc1ccc(N=Nc2ccc(-c3ccc(N=Nc4c(S(=O)(=O)O)cc5cc(S(=O)(=O)O)c(N=Nc6ccccc6)c(O)c5c4N)cc3)cc2)c(N)c1 | inactive |  |
| CC(=O)[O][Hg][c]1ccccc1 |  | 50 µM (active) |
| O=[N+]([O-])c1ccc(O)c([N+](=O)[O-])c1 | inactive |  |
| Nc1ccc(-c2ccc(N)c(Cl)c2)cc1Cl | inactive |  |
| CC(C)(C)CC(C)(C)c1ccc(O)cc1 | inactive |  |
| CCCCOCCOC(C)=O | inactive |  |
| CC(=O)OC(c1ccccc1)C(Cl)(Cl)Cl (stereo not given) | inactive |  |
| CC(C)c1cccc(C(C)C)c1O | inactive |  |
| O=C1C2(Cl)C3(Cl)C4(Cl)C(Cl)(Cl)C5(Cl)C3(Cl)C1(Cl)C5(Cl)C24Cl (stereo not given) | inactive |  |
| C=CC#N | inactive |  |
